Assay results as given in PubChem BioAssay (NCATS).
Results filed as inconclusive are left out. Activity calls are given as the source filed them. Calls come from the whole dose curve; as a rule, active = well fitted inhibition curve with a large enough effect; inconclusive = small, poorly fitted or top-dose-only effect; inactive = no such curve, though single readings can be large or run the other way.

Test: qHTS assay to identify inhibitors of the type 1 interferon - major histocompatibility complex class I in skeletal muscle: Counter screen cell viability and HiBit confirmation (AID 1347412); note: nearly all actives have a fitted effect of over 60% in size
Conditions: iHSKM muscle cells + IFN-b, HiBiT or CellTiter-Glo, 24 h; HiBiT
Source text: Assay Submitter (PI): Travis B. Kinder Ph.D. & James Inglese Ph.D. Assay Development and Screening Technology Laboratory (ADST) National Center for Advancing Translational Sciences (NCATS), Rockville, MD National Institute of Health (NIH), Bethesda, Maryland Idiopathic inflammatory myopathies, collectively referred to as myositis, are a group of rare autoimmune diseases characterized by skeletal muscle inflammation, weakness, and usually accompanied by systemic pathologies of the skin, lungs, or vasculature. Current immunosuppressive therapies and glucocorticoids are often not curative and are accompanied by harsh side effects, especially in children with juvenile myositis. We initiated a drug repurposing and development program to identify more targeted, less toxic therapeutics to treat myositis. Although its cause is not known, muscle from a subset of patients have an abundance of the inflammatory type 1 interferon (IFN) and a down-stream product major histocompatibility complex class I (MHC class I), which are both thought to contribute to damage and weakness. We conducted quantitative high throughput screening on 6,576 compounds (4,679 unique) through a series of cell-based assays to identify those that inhibit the IFN-stimulated expression of MHC class I in muscle precursor cells (myoblasts). The compound identification and evaluation strategy utilized a primary screen with reporter-tagged MHC class I in genome-engineered myoblasts, ATP content counter screen for viability, HLA-ABC immunofluorescence secondary screen, and HLA-B RT-qPCR tertiary screen. The primary screen utilized CRISPR/Cas9 genome-engineering of immortalized human myoblasts, C25cl48, where a pro-luminescent reporter HiBit was fused to the C-terminus of endogenous MHC class I allele HLA-B*08:01 (HLA-B HiBit myoblasts). HiBit is an 11 amino acid fragment of NanoLuc luminescent reporter (Promega Corporation), and when complexed to the larger LgBit fragment, the reconstituted enzyme produces light in the presence of furimazine substrate (Schwinn et al., 2018). Briefly, HLA-B HiBit myoblasts were plated into 1536-well plates, treated with 4.0 ng/ml human IFN-beta and 650 inhibitory compounds identified from primary screening in a 12-point, 1:3 titration with a high final concentration of 46 uM. Compounds were pinned into duplicate plates, with one for HiBit confirmation and one for ATP content viability assay. After 24 hrs of treatment, cells were assayed by either Nano-Glo HiBiT Lytic Detection System (Promega) or CellTiter Glo (Promega), and luminescence measured by a ViewLux 1430 Ultra HTS (Perkin Elmer). References: Schwinn MK, Machleidt T, Zimmerman K, Eggers CT, Dixon AS, Hurst R, Hall MP, Encell LP, Binkowski BF, Wood K V. 2018. CRISPR-Mediated Tagging of Endogenous Proteins with a Luminescent Peptide. ACS Chem Biol 13:467-474. doi:10.1021/acschembio.7b00549
PROTOCOL TABLE (as described by Inglese et al., 2007) SEQUENCE No. (e.g., 1, 2, 3, etc.); […] (e.g., Cells, Incubation, Reagent, etc.); VALUE; DESCRIPTION 1a; Cells; 5 uL; Use a Multidrop Combi (Thermo Scientific) to seed 300 cells/well into 16 Greiner 1536 well white/solid bottom, high base, TC plates in 5 ul/well of iHSKM growth medium (GM) without dexamethasone into columns 1+2. Add metal lids with gas-exchange holes 1b; Cells; 5 uL; Use a Multidrop Combi (Thermo Scientific) to seed 300 cells/well into 16 Greiner 1536 well white/solid bottom, high base, TC plates in 5 ul/well of iHSKM GM without dexamethasone + 4 ng/ml IFN-b into columns 3 - 48. Add metal lids with gas-exchange holes 2; Incubate; 1 hr; Incubate at 37 C, 5% CO2, 95% RH 3; Compounds; 23 nl; Use Pin Tool (Wako) to transfer DMSO control, 92 uM final digitonin cytotoxic control, ruxolitinib IFN-b inhibitor control [High Concentration = 80 uM final, 16-pt, 1:2 in duplicate], and library compounds in DMSO. […]
% is set by controls: 0 for no effect and ±100 for the full control effect; potency is the fitted concentration of half-maximal effect.

Compound | Potency
CN1CCN(c2ccc(Nc3ncc4cc(C#N)c(=O)n(C5CCCC5)c4n3)cc2)CC1 | 9.91 µM (active)
C=C1C(=O)O[C@H]2C[C@H](C)C(/C=C/C(C)=O)=CC[C@H]12 | 3.13 µM (active)
CC(=O)/C=C1/C(=O)N(C)c2ccccc21 | 19.8 µM (active)
CC(=O)Nc1cc(Oc2ccc3c(nc(Nc4ccc(F)cc4F)n3C)c2C)ccn1 | 1.11 µM (active)
C=CCNC1=C2CC(C)CC(OC)C(O)C(C)/C=C(\C)C(OC(N)=O)C(OC)/C=C/C=C(\C)C(=O)NC(=CC1=O)C2=O (stereo not given) | 0.0497 µM (active)
O=C(/C=C\n1cnc(-c2cc(C(F)(F)F)cc(C(F)(F)F)c2)n1)NNc1cnccn1 | 0.625 µM (active)
COC(=O)c1ccc([C@H]2c3[nH]c4ccccc4c3C[C@H](C(=O)OC)N2C(=O)CCl)cc1 | 0.496 µM (active)
Cc1ccc(NC(=O)c2ccc3c(c2)OCCO3)cc1NC(=O)c1ccc2nc(OCCN3CCCC3)ccc2c1 | 0.557 µM (active)
COc1cc2c(NC3CCN(C4CCCCC4)CC3)nc(N3CCCN(C(C)C)CC3)nc2cc1OCCCN1CCCCC1 | 17.6 µM (active)
NC(=O)/C(=C/n1cnc(-c2cc(C(F)(F)F)cc(C(F)(F)F)c2)n1)c1cncnc1 | 1.57 µM (active)
Cc1cc2cc(Oc3ccnc(Nc4cccc(CS(=O)(=O)NCCN(C)C)c4)n3)ccc2[nH]1 | 22.2 µM (active)
CN(Cc1ccc(/C=C/C(=O)NO)cc1)CC12CC3CC(CC(C3)C1)C2 | 0.351 µM (active)
CC(C)c1c(-c2ccccc2)nc2c(C#N)c[nH]n2c1=O | 3.94 µM (active)
CC(=O)c1ccc2c(c1)c1cc(C(C)=O)ccc1n2CCNC(C)C | 1.11 µM (active)
C[C@H]1CNC(=O)c2cnn3ccc(nc23)N[C@H](C)c2cc(F)ccc2O1 | 4.43 µM (active)
Cc1ccc(NC(=O)NCc2ccc3c(c2)CN(C2CCC(=O)NC2=O)C3=O)cc1Cl (stereo not given) | 0.0079 µM (active)
CN(C)C/C=C/C(=O)Nc1ccc(C(=O)N2CCC[C@@H](Nc3ncc(Cl)c(-c4c[nH]c5ccccc45)n3)C2)cc1 | 1.11 µM (active)
COC1=C2C[C@H](C)C[C@H](OC)[C@H](O)[C@@H](C)/C=C(/C)[C@H](OC(N)=O)[C@@H](OC)/C=C\C=C(\C)C(=O)NC(=CC1=O)C2=O | 0.0279 µM (active)
O=C(/C=C/c1ccc2ccc(C(F)(F)F)cc2n1)c1ccncc1 | 4.43 µM (active)
CCS(=O)(=O)Nc1ccc(Oc2ccc(F)cc2F)c(-c2cn(C)c(=O)c3[nH]ccc23)c1 | 0.0557 µM (active)

Same assay, conditions: iHSKM muscle cells + IFN-b, HiBiT or CellTiter-Glo, 24 h; HiBiT; at 45.9 µM (top of the series)

Compound | activity change, negative = inhibition
COc1cc2c3c(n(CCCNCCO)c(=O)c2cc1OC)-c1cc2c(cc1C3=O)OCO2 | -14.1% (inactive)

Same assay, conditions: iHSKM muscle cells + IFN-b, HiBiT or CellTiter-Glo, 24 h; Viability

Compound | Potency
COC(=O)c1ccc([C@H]2c3[nH]c4ccccc4c3C[C@H](C(=O)OC)N2C(=O)CCl)cc1 | 0.787 µM (active)
COc1cc2c(NC3CCN(C4CCCCC4)CC3)nc(N3CCCN(C(C)C)CC3)nc2cc1OCCCN1CCCCC1 | 24.9 µM (active)

Same assay, conditions: iHSKM muscle cells + IFN-b, HiBiT or CellTiter-Glo, 24 h; Viability; at 45.9 µM (top of the series)

Compound | activity change, negative = inhibition
CN1CCN(c2ccc(Nc3ncc4cc(C#N)c(=O)n(C5CCCC5)c4n3)cc2)CC1 | -23.1% (inactive)
C=C1C(=O)O[C@H]2C[C@H](C)C(/C=C/C(C)=O)=CC[C@H]12 | 64.7% (inactive)
CC(=O)/C=C1/C(=O)N(C)c2ccccc21 | -2.06% (inactive)
O=C(/C=C\n1cnc(-c2cc(C(F)(F)F)cc(C(F)(F)F)c2)n1)NNc1cnccn1 | -1.81% (inactive)
Cc1ccc(NC(=O)c2ccc3c(c2)OCCO3)cc1NC(=O)c1ccc2nc(OCCN3CCCC3)ccc2c1 | -19.9% (inactive)
COc1cc2c3c(n(CCCNCCO)c(=O)c2cc1OC)-c1cc2c(cc1C3=O)OCO2 | -9.73% (inactive)
CCc1cnn2c(NCc3ccc[n+]([O-])c3)cc(N3CCCC[C@H]3CCO)nc12 | 5.42% (inactive)
Cc1cc2cc(Oc3ccnc(Nc4cccc(CS(=O)(=O)NCCN(C)C)c4)n3)ccc2[nH]1 | -27.6% (inactive)
COc1nnc2ccc(N3CCC(c4ccc(OCCN5CCN(C)C(=O)[C@H]5C)cc4)CC3)nn12 | 14.1% (inactive)
CN(Cc1ccc(/C=C/C(=O)NO)cc1)CC12CC3CC(CC(C3)C1)C2 | -18.3% (inactive)
CC(C)c1c(-c2ccccc2)nc2c(C#N)c[nH]n2c1=O | -0.422% (inactive)
CC(=O)c1ccc2c(c1)c1cc(C(C)=O)ccc1n2CCNC(C)C | -5.98% (inactive)
COc1cc(C(N)=O)ccc1NC(=O)[C@@H]1N[C@@H](CC(C)(C)C)[C@@]2(C(=O)Nc3cc(Cl)ccc32)[C@H]1c1cccc(Cl)c1F | -16.3% (inactive)
Cc1ccc(NC(=O)NCc2ccc3c(c2)CN(C2CCC(=O)NC2=O)C3=O)cc1Cl (stereo not given) | -11.6% (inactive)
CN(C)C/C=C/C(=O)Nc1ccc(C(=O)N2CCC[C@@H](Nc3ncc(Cl)c(-c4c[nH]c5ccccc45)n3)C2)cc1 | 26.2% (inactive)
CCS(=O)(=O)Nc1ccc(Oc2ccc(F)cc2F)c(-c2cn(C)c(=O)c3[nH]ccc23)c1 | -28.2% (inactive)
Nc1nc2c(c(=O)[nH]1)N1CN(c3ccc(C(=O)N[C@@H](CCC(=O)O)C(=O)O)cc3)CC1CN2 (stereo not given in full) | -12% (inactive)
